Inconclusive results are not listed. Entries that show only a call come without a potency. Values without a mark were called inactive. The source made the active and inactive calls. The call rests on the fitted dose curve; in most records, active means well fitted cell-killing curve with a large enough effect in the repeat runs; inconclusive means weak or mixed curves, or effect the other way; inactive means flat fitted curve, though single readings scatter.
Legend:
[1] = cAMP Responsive Elements (CRE) small molecule antagonists, cell-based qHTS assay: qHTS cell viability counter screen (AID 2060913); further: nearly all actives have a fitted effect of over 40% in size
Outline: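 HEK293T CRE-bla, 2,000 cells/well, 18 h preincubation; cpd in DMSO + NKH477 0.25 uM final, 3 h 37 C/5% CO2; LiveBLAzer 2 h RT, then CellTiter-Glo 30 min RT, luminescence.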

[2] = cAMP Responsive Elements (CRE) small molecule agonists, cell-based qHTS assay: qHTS cell viability counter screen (AID 2060914); further: nearly all actives have a fitted effect of over 50% in size
Outline: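 Luminescence read-out (CellTiter-Glo, 30 min RT) of ATP-based viability in CRE-bla HEK 293T cells, run in the same wells as the β-lactamase reporter assay after 3 h compound treatment at 37 °C.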

With `CCCCOc1ccc(OCCCN2CCOCC2)cc1` the Potency [1] was “inactive” and the Potency [2] was “inactive”.
For `CCCCCCC[N+](CC)(CC)CCCCc1ccc(Cl)cc1`, the Potency [1] was “inactive” and the Potency [2] was “inactive”.
For `CCN(C=O)CC`, the Potency [1] was “inactive” and the Potency [2] was “inactive”.
With `COc1ccc(S(=O)(=O)N2c3ccc(Cl)cc3[C@@](O)(c3ccccc3Cl)[C@H]2C(=O)N2CCC[C@@H]2C(N)=O)cc1OC` the Potency [1] was “inactive” and the Potency [2] was “inactive”.
In the case of `CCO[Si](CCC#N)(OCC)OCC`, the Potency [1] was “inactive” and the Potency [2] was “inactive”.
In the case of `CCOc1ccc(Cc2nccc3cc(OCC)c(OCC)cc23)cc1OCC`, the Potency [1] was “inactive” and the Potency [2] was “inactive”.
In the case of `CCCSc1ccc2nc(NC(=O)OC)[nH]c2c1`, the Potency [1] was “inactive” and the Potency [2] was “inactive”.
With `NC(=O)NNC(N)=O` the Potency [1] was “inactive” and the Potency [2] was “inactive”.
With `COP(=O)(O)OP(=O)(O)OC` the Potency [1] was “inactive” and the Potency [2] was “inactive”.
In the case of `CC1=CCC(C(C)(C)O)CC1` (configuration not stated), the Potency [1] was “inactive” and the Potency [2] was “inactive”.
In the case of `CC(C)C(O)C(C)(C)CO` (configuration not stated), the Potency [1] was “inactive” and the Potency [2] was “inactive”.
For `CCc1ccccc1`, the Potency [1] was “inactive” and the Potency [2] was “inactive”.
With `NNC(=O)OCc1ccccc1` the Potency [1] was “inactive” and the Potency [2] was “inactive”.
For `CC(C)CC(C)O` (configuration not stated), the Potency [1] was “inactive” and the Potency [2] was “inactive”.
In the case of `NC(=O)NO`, the Potency [1] was “inactive” and the Potency [2] was “inactive”.
With `CCC(C)OC(=O)N1CCCCC1CCO` (configuration not stated) the Potency [1] was “inactive” and the Potency [2] was “inactive”.
For `CC(=O)OC(C)OC(=O)C(C)c1ccc(-c2ccccc2)c(F)c1` (configuration not stated), the Potency [1] was “inactive” and the Potency [2] was “inactive”.
In the case of `O=S(=O)(O)SSS(=O)(=O)O`, the Potency [1] was “inactive” and the Potency [2] was “inactive”.
In the case of `CCCN(CCC)CCc1cccc2c1CC(=O)N2`, the Potency [1] was “inactive” and the Potency [2] was “inactive”.
With `CC(=O)Oc1cc(C(C)C)c(OCCN(C)C)cc1C` the Potency [1] was “inactive” and the Potency [2] was “inactive”.
With `CCCc1ccc(O)c(OC)c1` the Potency [1] was “inactive” and the Potency [2] was “inactive”.
For `O=C(c1ccccc1)C(O)c1ccccc1` (configuration not stated), the Potency [1] was “inactive” and the Potency [2] was “inactive”.
For `C/C=C/C=C/CCCCCCCO`, the Potency [1] was “inactive” and the Potency [2] was “inactive”.
In the case of `COc1ccc(OC)c(C(O)CNC(=O)CN)c1` (configuration not stated), the Potency [1] was “inactive” and the Potency [2] was “inactive”.
With `CC(=O)Nc1ccc(S(N)(=O)=O)cc1` the Potency [1] was “inactive” and the Potency [2] was “inactive”.
In the case of `O=[N+]([O-])c1cccc(S(=O)(=O)NCCNS(=O)(=O)c2cccc([N+](=O)[O-])c2)c1`, the Potency [1] was “inactive” and the Potency [2] was “inactive”.
For `Cc1ccc(C(=O)c2cc(O)c(O)c([N+](=O)[O-])c2)cc1`, the Potency [1] was “inactive” and the Potency [2] was “inactive”.
With `CN(C)C/C=C(/c1ccc(Br)cc1)c1cccnc1` the Potency [1] was “inactive” and the Potency [2] was “inactive”.
In the case of `OC(CCN1CCCCC1)(c1ccccc1)C1CCCCC1` (configuration not stated), the Potency [1] was “inactive” and the Potency [2] was “inactive”.
With `C#CCN[C@@H]1CCc2ccccc21` the Potency [1] was “inactive” and the Potency [2] was “inactive”.
For `CC(C)(COC(=O)c1ccccc1)COC(=O)c1ccccc1`, the Potency [1] was “inactive” and the Potency [2] was “inactive”.
With `CCOC(=O)COc1ccc2c(C)c(CCN(CC)CC)c(=O)oc2c1Cl` the Potency [1] was “inactive” and the Potency [2] was “inactive”.
For `COc1cc(C=O)ccc1OC(=O)C(C)C`, the Potency [1] was “inactive” and the Potency [2] was “inactive”.
In the case of `CCCC[N+](C)(CCCC)CCCC`, the Potency [1] was “inactive” and the Potency [2] was “inactive”.
In the case of `CC(N)C(=O)OC(C)(C)Cc1ccc(Cl)cc1` (configuration not stated), the Potency [1] was “inactive” and the Potency [2] was “inactive”.
Work on `O=C(O)O` yielded a viability change, negative = cytotoxic [1] of 7.81% [at 8.39 µM] and an activity change, negative = cytotoxicity [2] of -5.94% [at 8.39 µM].
In the case of `Oc1ccc(Nc2ccccc2)cc1`, the Potency [1] was “inactive” and the Potency [2] was “inactive”.
With `CCCCC(CC)COC(=O)CS` (configuration not stated) the Potency [1] was “inactive” and the Potency [2] was “inactive”.
With `CC(C)(C)c1ccc(-c2ccc(C(C)(C)C)cc2)cc1` the Potency [1] was “inactive” and the Potency [2] was “inactive”.
For `CC(C)CC(=O)CC(C)CC(C)C` (configuration not stated), the Potency [1] was “inactive” and the Potency [2] was “inactive”.
With `CC(=O)c1cccc([N+](=O)[O-])c1` the Potency [1] was “inactive” and the Potency [2] was “inactive”.
For `OCC(O)CS` (configuration not stated), the Potency [1] was “inactive” and the Potency [2] was “inactive”.
With `CCCCCC[C@@H](CCC)C(=O)O` the Potency [1] was “inactive” and the Potency [2] was “inactive”.
With `C=CC(C)C#N` (configuration not stated) the Potency [1] was “inactive” and the Potency [2] was “inactive”.
With `O=C(Nc1ccccc1SSc1ccccc1NC(=O)c1ccccc1)c1ccccc1` the Potency [1] was “inactive” and the Potency [2] was “inactive”.
In the case of `O=C(Cl)c1ccc(F)c(Cl)c1`, the Potency [1] was “inactive” and the Potency [2] was “inactive”.
With `Clc1ccc2c(c1)Nc1ccccc1S2` the Potency [1] was “inactive” and the Potency [2] was “inactive”.
With `CS(=O)(=O)c1ccc(Cl)cc1` the Potency [1] was “inactive” and the Potency [2] was “inactive”.
In the case of `COc1ccccc1OC(=O)Oc1ccccc1OC`, the Potency [1] was “inactive” and the Potency [2] was “inactive”.
With `c1cnc(N2CCN(Cc3ccc4c(c3)OCO4)CC2)nc1` the Potency [1] was “inactive” and the Potency [2] was “inactive”.
With `C[C@H](CCC(=O)O)[C@H]1CC[C@H]2[C@@H]3[C@H](O)C[C@@H]4C[C@H](O)CC[C@]4(C)[C@H]3C[C@H](O)[C@]12C` the Potency [1] was “inactive” and the Potency [2] was “inactive”.

Reference: PubChem BioAssay (Tox21)
